Activity calls are given as the source filed them.
Key:
[1] = system: Plasmodium falciparum Sir2 (PF13_0152, Sir2A); test: Plasmodium falciparum Sir2A binding compounds – biochemical, small-molecule microarray, 635 nm fluorescence, primary screen (AID 1098); settings: fluorescence 635 nm, higher = more signal;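 note: score merges spot fluorescence intensity with its signal-to-noise ratio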
[2] = probe aDKK1 binding to arrayed compounds – biochemical, biotinylated probe, 635/667 nm fluorescence, primary screen (AID 1099); settings: small-molecule microarray, higher = more signal;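 note: score merges 667nm spot fluorescence with signal to noise across triplicate slides; reference of the scale not given here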
[3] = probe aCHRDL2 binding to arrayed compounds – biochemical, biotinylated probe, 635/667 nm fluorescence, primary screen (AID 1100); settings: small-molecule microarray, higher = more signal
[4] = change in splice reporter luminescence, either direction, cell-based, HEK293, spliceosome inhibition project, primary screen (AID 1101); settings: HEK293 splicing luciferase reporter, 24 h, higher = more signal, called active from +8 up or from −8 down;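 note: HEK293 cells carrying a splicing-competent luciferase reporter gene; test concentration not given here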
[5] = target: Fibroblast growth factor 10 (Homo sapiens) (UniProt O15520); test: compounds binding fibroblast growth factor 10 – biochemical, small-molecule microarray, 635 nm fluorescence, primary screen (AID 1102); settings: FGF10 binding, fluorescence 635 nm, higher = more signal
[6] = system: glycogen synthase kinase-3 (GSK3A per assay name; protocol says GSK3B); test: compounds binding glycogen synthase kinase-3 – biochemical, small-molecule microarray, 635 nm fluorescence, GSK3A, primary screen (AID 1103); settings: fluorescence 635 nm, higher = more signal; note: the record names both GSK3A and GSK3B
[7] = target: Epidermal growth factor receptor (Homo sapiens) (UniProt P00533); test: compounds binding epidermal growth factor receptor – biochemical, small-molecule microarray, 635 nm fluorescence, primary screen (AID 1104); settings: EGFR binding, higher = more signal;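 note: score merges 667 nm emission intensity with spot signal to noise over triplicate slides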
[8] = target: Follistatin-related protein 3 (Homo sapiens) (UniProt O95633); test: compounds binding follistatin-related protein 3 – biochemical, small-molecule microarray, 635 nm fluorescence, primary screen (AID 1105); settings: FSTL3 binding, higher = more signal;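 note: score merges emission near 667 nm and signal to noise per printed spot across three slides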
[9] = target: Dickkopf-related protein 1 (Homo sapiens) (UniProt O94907); test: small molecules binding DKK1 protein – biochemical, small-molecule microarray, 635 nm fluorescence scan, primary screen (AID 1106); settings: higher = more signal;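 note: score merges emission near 667 nm with signal to noise over three replicate slides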
[10] = system: Inhibin beta A chain (activin A); test: small molecules binding activin A – biochemical, small-molecule microarray, 635 nm fluorescence scan, primary screen (AID 1107); settings: INHBA, higher = more signal;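 note: mouse activin A protein probed at 4.33 µg/mL on printed slides; score merges bound-protein fluorescence near 667 nm with spot signal-to-noise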

Fibroblast growth factor 10 (Homo sapiens), sequence (O15520 whole entry, looked up): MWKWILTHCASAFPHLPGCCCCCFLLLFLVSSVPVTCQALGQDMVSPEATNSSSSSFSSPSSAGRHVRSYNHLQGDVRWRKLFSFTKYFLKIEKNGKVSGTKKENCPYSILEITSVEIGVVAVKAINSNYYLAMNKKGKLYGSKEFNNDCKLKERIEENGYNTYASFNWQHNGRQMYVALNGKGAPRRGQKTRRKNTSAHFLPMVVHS
Follistatin-related protein 3 (Homo sapiens), sequence (O95633 whole entry, looked up): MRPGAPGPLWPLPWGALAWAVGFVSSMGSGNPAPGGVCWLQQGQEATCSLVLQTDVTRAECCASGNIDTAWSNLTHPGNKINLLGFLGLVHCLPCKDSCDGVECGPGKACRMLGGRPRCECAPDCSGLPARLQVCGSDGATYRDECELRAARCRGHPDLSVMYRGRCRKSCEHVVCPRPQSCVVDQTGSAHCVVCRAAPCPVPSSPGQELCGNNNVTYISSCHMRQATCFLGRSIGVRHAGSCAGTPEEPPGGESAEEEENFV
Epidermal growth factor receptor (Homo sapiens), sequence (P00533 whole entry, looked up): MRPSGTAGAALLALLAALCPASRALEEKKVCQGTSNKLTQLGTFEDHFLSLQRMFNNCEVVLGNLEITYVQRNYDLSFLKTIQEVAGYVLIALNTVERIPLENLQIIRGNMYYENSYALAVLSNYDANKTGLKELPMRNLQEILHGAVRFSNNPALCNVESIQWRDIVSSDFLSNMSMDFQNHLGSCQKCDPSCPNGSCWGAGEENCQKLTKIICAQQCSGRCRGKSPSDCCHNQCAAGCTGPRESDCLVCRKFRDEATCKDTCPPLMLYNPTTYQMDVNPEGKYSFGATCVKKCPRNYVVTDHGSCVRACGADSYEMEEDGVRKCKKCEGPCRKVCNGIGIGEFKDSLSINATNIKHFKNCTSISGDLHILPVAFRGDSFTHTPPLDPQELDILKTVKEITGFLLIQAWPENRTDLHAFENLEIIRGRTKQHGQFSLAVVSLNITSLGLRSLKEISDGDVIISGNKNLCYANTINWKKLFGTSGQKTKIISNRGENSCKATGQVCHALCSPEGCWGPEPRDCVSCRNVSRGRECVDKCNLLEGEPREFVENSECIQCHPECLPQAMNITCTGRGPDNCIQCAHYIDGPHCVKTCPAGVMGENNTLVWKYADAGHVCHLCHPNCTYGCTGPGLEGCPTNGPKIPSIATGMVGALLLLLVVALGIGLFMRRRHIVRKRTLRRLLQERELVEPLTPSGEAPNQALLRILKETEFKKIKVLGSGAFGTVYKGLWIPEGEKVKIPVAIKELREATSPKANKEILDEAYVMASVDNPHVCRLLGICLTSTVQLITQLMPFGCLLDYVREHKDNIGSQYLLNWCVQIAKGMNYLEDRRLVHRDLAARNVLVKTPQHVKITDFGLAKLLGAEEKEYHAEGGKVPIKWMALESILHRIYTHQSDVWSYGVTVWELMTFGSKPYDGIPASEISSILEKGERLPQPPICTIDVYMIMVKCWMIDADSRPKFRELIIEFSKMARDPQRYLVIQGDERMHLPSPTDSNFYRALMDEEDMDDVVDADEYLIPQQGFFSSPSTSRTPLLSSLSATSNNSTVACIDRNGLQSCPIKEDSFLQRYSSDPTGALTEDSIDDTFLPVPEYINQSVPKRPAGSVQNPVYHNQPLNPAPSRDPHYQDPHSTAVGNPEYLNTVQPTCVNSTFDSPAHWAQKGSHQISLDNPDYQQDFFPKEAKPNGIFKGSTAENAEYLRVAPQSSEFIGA
Dickkopf-related protein 1 (Homo sapiens), sequence (O94907 whole entry, looked up): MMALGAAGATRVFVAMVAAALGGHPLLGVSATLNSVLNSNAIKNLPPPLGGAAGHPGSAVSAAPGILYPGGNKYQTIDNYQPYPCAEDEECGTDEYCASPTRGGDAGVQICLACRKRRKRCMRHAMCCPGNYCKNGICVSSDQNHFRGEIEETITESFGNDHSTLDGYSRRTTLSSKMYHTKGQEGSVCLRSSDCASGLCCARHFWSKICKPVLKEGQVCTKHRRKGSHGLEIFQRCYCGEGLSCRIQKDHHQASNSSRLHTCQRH

C=C(COC)/C(=C/C[C@H](OC(=O)c1ccncc1)c1cccc(OCCO)c1)c1cc(C(=O)OC)ccc1OC
composite z-score [1]: 0.901 | composite z-score [2]: -0.0771 | composite z-score [3]: 0.195 | z-score [4]: -0.147 (inactive) | composite z-score [5]: 0.837 | composite z-score [6]: -0.208 | composite z-score [7]: -0.353 | composite z-score [8]: 0.0001 | composite z-score [9]: -0.0833 | composite z-score [10]: 0.533

NCCCCCNC(=O)[C@H]1C[C@H]2C(=O)NCC(=O)N2[C@H]1c1cccc(OCCO)c1
composite z-score [1]: 1.64 | composite z-score [2]: 0.31 | composite z-score [3]: 0.284 | z-score [4]: -0.284 (inactive) | composite z-score [5]: 1.25 | composite z-score [6]: 1.29 | composite z-score [7]: 0.388 | composite z-score [8]: 0.764 | composite z-score [9]: 0.912 | composite z-score [10]: -0.0463

C=C[C@H](COC(C)=O)N(Cc1ccc(OC(C)=O)c(OC)c1)S(=O)(=O)c1ccc(Br)cc1
composite z-score [1]: 0.723 | composite z-score [2]: 0.64 | composite z-score [3]: 0.612 | z-score [4]: -1.16 (inactive) | composite z-score [5]: 0.934 | composite z-score [6]: 1.06 | composite z-score [7]: 0.493 | composite z-score [8]: 0.579 | composite z-score [9]: 0.844 | composite z-score [10]: 0.426

COCCOC(=O)N1C(=O)[C@@]2(c3cc(C#CCNC(N)=O)ccc31)[C@H](c1ccc(O)cc1)N1[C@H](c3ccccc3)[C@H](c3ccccc3)OC(=O)[C@H]1[C@@H]2C(=O)Nc1nc2ccccc2s1
composite z-score [1]: 0.809 | composite z-score [2]: 0.668 | composite z-score [3]: 0.476 | z-score [4]: -0.564 (inactive) | composite z-score [5]: 1.14 | composite z-score [6]: 0.306 | composite z-score [7]: 0.228 | composite z-score [8]: 0.85 | composite z-score [9]: 0.562 | composite z-score [10]: 0.815

O=c1cccc(CCc2ccccc2)o1
composite z-score [1]: 0.931 | composite z-score [2]: -0.232 | composite z-score [3]: -0.44 | z-score [4]: 0.722 (inactive) | composite z-score [5]: 0.228 | composite z-score [6]: 0.599 | composite z-score [7]: -0.834 | composite z-score [8]: 0.153 | composite z-score [9]: 0.193 | composite z-score [10]: 0.532

COc1cc2c(cc1OC)CN(C(=O)[C@@H]1[C@H]3C(=O)O[C@H](c4ccccc4)[C@H](c4ccccc4)N3[C@H](c3ccccc3OCCO)[C@@]13C(=O)Nc1ccc(C#CCNC(N)=O)cc13)CC2
composite z-score [1]: 1.58 | composite z-score [2]: 0.0627 | composite z-score [3]: 0.281 | z-score [4]: 0.095 (inactive) | composite z-score [5]: 0.518 | composite z-score [6]: 1.08 | composite z-score [7]: 0.245 | composite z-score [8]: 0.445 | composite z-score [9]: 0.208 | composite z-score [10]: 0.922

O=c1cccc(C=Cc2ccccc2)o1
composite z-score [1]: -1.32 | composite z-score [2]: 0.121 | composite z-score [3]: 0.756 | z-score [4]: -0.121 (inactive) | composite z-score [5]: -0.629 | composite z-score [6]: 0.0144 | composite z-score [7]: -1.16 | composite z-score [8]: -0.657 | composite z-score [9]: -1.36 | composite z-score [10]: 0.758

O=C(CS)NCCCCCCNC(=O)[C@@H]1C[C@@H]2C(=O)N3CCC[C@H]3C(=O)N2[C@@H]1c1ccc(O)cc1
composite z-score [1]: 0.425 | composite z-score [2]: -0.207 | composite z-score [3]: 0.597 | z-score [4]: 0.552 (inactive) | composite z-score [5]: -0.252 | composite z-score [6]: 0.691 | composite z-score [7]: -0.226 | composite z-score [8]: -0.32 | composite z-score [9]: 0.17 | composite z-score [10]: -0.41

COC(=O)[C@@]1(Cc2ccc(OC)cc2)[C@H]2c3cc(C(=O)N4CCCC4)n(Cc4cc(F)cc5c4OCOC5)c3C[C@H]2CN1C(=O)c1ccccc1
composite z-score [1]: 0.782 | composite z-score [2]: 0.9 | composite z-score [3]: 0.984 | z-score [4]: -2.73 (inactive) | composite z-score [5]: 0.608 | composite z-score [6]: 0.573 | composite z-score [7]: 0.0471 | composite z-score [8]: 0.326 | composite z-score [9]: -0.451 | composite z-score [10]: 0.795

COc1ccc([Si](C)(C)[C@@H]2[C@@H](CCn3cc([C@H](O)c4ccccc4)nn3)O[C@]3(C(=O)N(Cc4ccc(N5C(=O)c6cccc7cccc5c67)cc4)c4ccccc43)[C@H]2C)cc1
composite z-score [1]: 0.286 | composite z-score [2]: -0.187 | composite z-score [3]: -0.0017 | z-score [4]: -1.5 (inactive) | composite z-score [5]: -0.456 | composite z-score [6]: -0.513 | composite z-score [7]: -0.471 | composite z-score [8]: -0.586 | composite z-score [9]: -0.795 | composite z-score [10]: -0.409

O=C1N(CCS(=O)(=O)c2ccccc2)Cc2ccccc2C[C@]12N=C(c1ccc(OCCCO)cc1)O[C@@H]2c1ccccc1
composite z-score [1]: 1.24 | composite z-score [2]: 0.467 | composite z-score [3]: 0.655 | z-score [4]: -1.46 (inactive) | composite z-score [5]: 1.4 | composite z-score [6]: 1.3 | composite z-score [7]: 0.477 | composite z-score [8]: 1.18 | composite z-score [9]: 0.784 | composite z-score [10]: 1.4

NC(=O)NCC#Cc1ccc2c(c1)[C@]1(C(=O)N2)[C@H](C(=O)N2CCCCCCC2)[C@H]2C(=O)O[C@H](c3ccccc3)[C@H](c3ccccc3)N2[C@@H]1c1ccc(OCCO)cc1
composite z-score [1]: 1.2 | composite z-score [2]: 2.11 | composite z-score [3]: 1.36 | z-score [4]: -0.144 (inactive) | composite z-score [5]: 1.29 | composite z-score [6]: 0.748 | composite z-score [7]: 1.35 | composite z-score [8]: 1.63 | composite z-score [9]: 1.75 | composite z-score [10]: 1.53

CC(C)C(=C=CC[C@@H](O)c1ccccc1OCCO)C[C@@H](O)c1ccccn1
composite z-score [1]: 1.52 | composite z-score [2]: -0.235 | composite z-score [3]: -0.448 | z-score [4]: 0.446 (inactive) | composite z-score [5]: 1.05 | composite z-score [6]: 0.556 | composite z-score [7]: 0.141 | composite z-score [8]: 0.425 | composite z-score [9]: 0.34 | composite z-score [10]: 0.715

O=C1O[C@H](c2ccccc2)[C@H](c2ccccc2)N2[C@H]1[C@@H](C(=O)O)[C@]1(C(=O)Nc3ccc(C#CC4(O)CCCCCC4)cc31)[C@H]2c1ccc(OCCO)cc1
composite z-score [1]: 0.303 | composite z-score [2]: 0.2 | composite z-score [3]: 0.388 | z-score [4]: -0.117 (inactive) | composite z-score [5]: 0.299 | composite z-score [6]: 0.132 | composite z-score [7]: -0.329 | composite z-score [8]: 0.418 | composite z-score [9]: -0.623 | composite z-score [10]: -0.374

CC(C)N1CC=CC23O[C@@H]4C=CCOC(=O)[C@@H]4[C@H]2C(=O)N(CCO)[C@@H]3C1=O (stereo not given in full)
composite z-score [1]: 1.58 | composite z-score [2]: -0.256 | composite z-score [3]: 0.651 | z-score [4]: -0.262 (inactive) | composite z-score [5]: -1.61 | composite z-score [6]: -0.897 | composite z-score [7]: -0.859 | composite z-score [8]: -0.447 | composite z-score [9]: -1.61 | composite z-score [10]: -0.223

C[C@]1(C(=O)NCc2ccccc2)c2ccccc2C(=O)N(Cc2cc(F)cc(C(F)(F)F)c2)[C@H]1c1ccc(CO)cc1
composite z-score [1]: 0.876 | composite z-score [2]: 0.214 | composite z-score [3]: 0.637 | z-score [4]: -0.102 (inactive) | composite z-score [5]: -0.384 | composite z-score [6]: -0.422 | composite z-score [7]: -0.505 | composite z-score [8]: -1.45 | composite z-score [9]: -1.21 | composite z-score [10]: -0.185

CS(=O)(=O)CCOC(=O)C1=CC(c2ccc(CO)cc2)=CC(C2CC2)N(Cc2cc3c(cc2Br)OCO3)C=C1C(=O)OCCS(C)(=O)=O (stereo not given)
composite z-score [1]: 0.848 | composite z-score [2]: 0.296 | composite z-score [3]: 0.351 | z-score [4]: 0.883 (inactive) | composite z-score [5]: 1.08 | composite z-score [6]: 1.18 | composite z-score [7]: 0.425 | composite z-score [8]: 0.932 | composite z-score [9]: 0.391 | composite z-score [10]: 0.701

From PubChem BioAssay
